# Assay results from PubChem BioAssay (NCATS).
# Results filed as inconclusive are left out. A number with no mark means an inactive call. Active and inactive are the calls of the source. The call rests on the fitted dose curve; in most records, active means well fitted inhibition curve with a large enough effect; inconclusive means small, poorly fitted or top-dose-only effect; inactive means no such curve, though single readings can be large or run the other way.
# Test: qHTS to identify inhibitors of the type 1 interferon - major histocompatibility complex class I in skeletal muscle: primary screen against the NCATS Mechanism Interrogation Plate v5.0 (MIPE) Libary (AID 1347411); further: nearly all actives have a fitted effect of over 65% in size;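 on activity change, negative = inhibition: plate controls were vehicle for no effect and reference inhibitor for full effect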
# Conditions: iHSKM cells + IFN-b, HiBiT-tagged MHC-I luminescence, 24 h; series mostly up to 45.8 µM; activity change, negative = inhibition: at the top concentration
# Source text: Assay Submitter (PI): Travis B. Kinder Ph.D. & James Inglese Ph.D.
# Assay Development and Screening Technology Laboratory (ADST)
# National Center for Advancing Translational Sciences (NCATS), Rockville, MD
# National Institute of Health (NIH), Bethesda, Maryland
# Idiopathic inflammatory myopathies, collectively referred to as myositis, are a group of rare autoimmune diseases characterized by skeletal muscle inflammation, weakness, and usually accompanied by systemic pathologies of the skin, lungs, or vasculature. Current immunosuppressive therapies and glucocorticoids are often not curative and are accompanied by harsh side effects, especially in children with juvenile myositis. We initiated a drug repurposing and development program to identify more targeted, less toxic therapeutics to treat myositis. Although its cause is not known, muscle from a subset of patients have an abundance of the inflammatory type 1 interferon (IFN) and a down-stream product major histocompatibility complex class I (MHC class I), which are both thought to contribute to damage and weakness. We conducted quantitative high throughput screening on 6,576 compounds (4,679 unique) through a series of cell-based assays to identify those that inhibit the IFN-stimulated expression of MHC class I in muscle precursor cells (myoblasts). The compound identification and evaluation strategy utilized a primary screen with reporter-tagged MHC class I in genome-engineered myoblasts, ATP content counter screen for viability, HLA-ABC immunofluorescence secondary screen, and HLA-B RT-qPCR tertiary screen.
# The primary screen utilized CRISPR/Cas9 genome-engineering of immortalized human myoblasts, C25cl48, where a pro-luminescent reporter HiBit was fused to the C-terminus of endogenous MHC class I allele HLA-B*08:01 (HLA-B HiBit myoblasts). HiBit is an 11 amino acid fragment of NanoLuc luminescent reporter (Promega Corporation), and when complexed to the larger LgBit fragment, the reconstituted enzyme produces light in the presence of furimazine substrate (Schwinn et al., 2018). Briefly, HLA-B HiBit myoblasts were plated into 1536-well plates, treated with 4.0 ng/ml human IFN-beta and 2,480 compounds from the NCATS Mechanism Interrogation Plate v5.0 (MIPE5.0) in an 11-point, 1:3 titration with a high final concentration of 46 uM. After 24 hrs of treatment, cells were assayed by Nano-Glo HiBiT Lytic Detection System (Promega) and luminescence measured by a ViewLux 1430 Ultra HTS (Perkin Elmer).
# Schwinn MK, Machleidt T, Zimmerman K, Eggers CT, Dixon AS, Hurst R, Hall MP, Encell LP, Binkowski BF, Wood K V. 2018. CRISPR-Mediated Tagging of Endogenous Proteins with a Luminescent Peptide. ACS Chem Biol 13:467-474. doi:10.1021/acschembio.7b00549
# PROTOCOL TABLE (as described by Inglese et al., 2007)
# SEQUENCE No. (e.g., 1, 2, 3, etc.); […] (e.g., Cells, Incubation, Reagent, etc.); VALUE; DESCRIPTION
# 1a; Cells; 5 uL; Use a Multidrop Combi (Thermo Scientific) to seed 300 cells/well into 24 Greiner 1536 well white/solid bottom, high base, TC plates in 5 ul/well of iHSKM growth medium (GM) without dexamethasone into columns 1+2. Add metal lids with gas-exchange holes
# 1b; Cells; 5 uL; Use a Multidrop Combi (Thermo Scientific) to seed 300 cells/well into 24 Greiner 1536 well white/solid bottom, high base, TC plates in 5 ul/well of iHSKM GM without dexamethasone + 4 ng/ml IFN-b into columns 3 - 48. Add metal lids with gas-exchange holes
# 2; Incubate; 1 hr; Incubate at 37 C, 5% CO2, 95% RH
# 3; Compounds; 23 nl; Use Pin Tool (Wako) to transfer DMSO control, ruxolitinib IFN-b inhibitor control [High Concentration = 80 uM final, 16-pt, 1:2 in duplicate], and library compounds in DMSO
# 4; Incubate; 24 hrs; Incubate at 37 C, 5% CO2, 95% RH
# 5; Dispense; 2.5 ul; Use BioRAPTR FRD (Beckman Coulter) to add HiBit lytic reagent
# 6; Incubate; 10 min; Incubate in the dark at ambient temperature for lysis
# 7; Detector; 5 sec; Measure luminescence with ViewLux 1430 Ultra HTS (Perkin Elmer). […]
# Potency means the concentration at half of the fitted maximal effect.
SMILES,Potency,"activity change, negative = inhibition"
Cc1ccc(C(=O)Nc2ccc(CN3CCN(C)CC3)c(C(F)(F)F)c2)cc1C#Cc1cnc2cccnn12,4.15 µM (active),–
CN1CCC(CNc2ccc3ncc(-c4cccc(OC(F)(F)F)c4)n3n2)CC1,14.7 µM (active),–
O=C(O)Cn1nnc(-c2cc(N3CCC(Oc4cc(F)ccc4Br)CC3)no2)n1,–,-18.1%
CC(C)(C)c1cc(C(C)(C)C)c(NC(=O)c2c[nH]c3ccccc3c2=O)cc1O,23.4 µM (active),–
C=CC(=O)Nc1cc2c(Nc3ccc(F)c(Cl)c3)ncnc2cc1C#CC(C)(C)N1CCN(C)CC1,8.29 µM (active),–
Fc1cc(-c2cccc3ncc(-c4cnn(C5CCNCC5)c4)nc23)cc(F)c1CN1CCOCC1,11.7 µM (active),–
Nc1ccccc1NC(=O)c1ccc(CNc2nccc(-c3cccnc3)n2)cc1,7.39 µM (active),–
C=CCn1c(=O)c2cnc(Nc3ccc(N4CCN(C)CC4)cc3)nc2n1-c1cccc(C(C)(C)O)n1,–,-22.3%
COc1ccc(-n2nc(C(N)=O)c3c2C(=O)N(c2ccc(N4CCCCC4=O)cc2)CC3)cc1,–,-12.2%
Cc1cc(Nc2ncnc3ccc(-c4ccc(CNCCS(C)(=O)=O)o4)cc23)ccc1Oc1ccn2ncnc2c1,–,-18.1%
Cc1ccc(C(N)=O)cc1Nc1nccc(-c2cn(C(C)C)c3cnccc23)n1,8.29 µM (active),–
Cc1cc(Nc2cc(NC(=O)c3c(Cl)cccc3Cl)ccn2)nc(N)n1,4.66 µM (active),–
Cc1cc(Nc2cc(CN3CCOCC3)c3nc(C)c(Cc4ccc(Cl)cc4F)n3n2)n[nH]1,5.23 µM (active),–
CC(=O)c1c(C)c2cnc(Nc3ccc(N4CCNCC4)cn3)nc2n(C2CCCC2)c1=O,14.7 µM (active),–
Nc1cccc(-c2cc3c(Oc4cccc(O)c4)ncnc3[nH]2)c1,13.1 µM (active),–
C[C@@H](Oc1cc(-n2cnc3ccc(CN4CCN(C)CC4)cc32)sc1C(N)=O)c1ccccc1C(F)(F)F,20.8 µM (active),–
COc1cc(C(=O)NS(=O)(=O)c2ccccc2C)ccc1Cc1cn(C)c2ccc(NC(=O)OC3CCCC3)cc12,–,6.98%
Cc1ccc(NC(=O)C2(c3ccc4c(c3)OC(F)(F)O4)CC2)nc1-c1cccc(C(=O)O)c1,–,-16.4%
Cc1cc(Nc2cc(N3CCN(C)CC3)nc(Sc3ccc(NC(=O)C4CC4)cc3)n2)n[nH]1,–,-22.9%
O=c1[nH]nc(Sc2ncc([N+](=O)[O-])s2)n1-c1ccc2c(c1)OCCO2,6.58 µM (active),–

SMILES,Potency,"activity change, negative = inhibition"
O=C(Nc1cn[nH]c1-c1nc2ccc(CN3CCOCC3)cc2[nH]1)NC1CC1,3.3 µM (active),–
CC(C)(C)c1cnc(CSc2cnc(NC(=O)C3CCNCC3)s2)o1,0.262 µM (active),–
Cc1nc2cnc3ccc(C#Cc4cccnc4)cc3c2n1-c1ccc(C(C)(C)C#N)cc1,14.7 µM (active),–
COc1cccc(Nc2c(C(N)=O)cnc3c(C)cc(S(=O)(=O)c4cccc(C(=O)N(C)C)c4)cc23)c1,–,0.814%
Cc1ccc(C(=O)Nc2cccc(C(F)(F)F)c2)cc1-c1ccc2nc(NCCN3CCOCC3)ncc2c1,5.87 µM (active),–
Cc1nc(Nc2n[nH]c3c2CN(C(=O)N[C@H](CN(C)C)c2ccccc2)C3(C)C)c2sccc2n1,0.0523 µM (active),–
CC(=O)OCC(=O)[C@@]1(O)[C@H](C)C[C@H]2[C@@H]3C=C(C)C4=Cc5c(cnn5-c5ccccc5)C[C@]4(C)[C@@H]3[C@@H](O)C[C@@]21C,–,3.21%
Cc1ccc(-c2ncn(-c3ccc(Nc4nccc(-c5cccc(N6CCOCC6)c5)n4)cc3)n2)cn1,0.829 µM (active),–
C[C@@H]1CN(CC(=O)Nc2ccc3c(c2)Cc2cccc(-c4cc(=O)cc(N5CCOCC5)o4)c2S3)C[C@H](C)O1,–,-29.1%
COC(=O)C1=C(C)NC(C)=C(C(=O)OCCN2CCN(C(c3ccccc3)c3ccccc3)CC2)C1c1cccc([N+](=O)[O-])c1 (stereo not given),–,-38.8%
CC1(C)CCC(c2ccc(Cl)cc2)=C(CN2CCN(c3ccc(C(=O)NS(=O)(=O)c4ccc(N[C@H](CCN5CCOCC5)CSc5ccccc5)c(S(=O)(=O)C(F)(F)F)c4)cc3)CC2)C1,–,-28.2%
Cc1ccc2nc(NC(=O)CSc3nc4c(c(=O)n3-c3ccccc3)SCC4)sc2c1,–,13.6%
CN1c2cc(O)c(N=NC(N)=O)cc2CC1S(=O)(=O)O (stereo not given),–,-18.3%
CNc1nccc(-c2cccnc2Oc2cc(C(=O)Nc3cccc(C(F)(F)F)c3)ccc2C)n1,5.87 µM (active),–
COc1cccc2nc(-c3cccs3)nc(NN3C(=O)C=C(C)C3=O)c12,2.94 µM (active),–
Clc1ccc2ncc(-c3cccc(NC4CNC4)n3)n2c1,–,-2.29%
COc1ccc2c(c1)CC[C@@H](CN(C)CC(=O)O)[C@H]2c1ccccc1,–,19.7% [at 91.7 µM]
CN(C)CC(C)(C)CNc1nn2c(-c3ccccc3)nnc2cc1C1CCC1,–,1.6%
CNC(=O)c1ccc(N2C(=S)N(c3cnc(C#N)c(C(F)(F)F)c3)C(=O)C23CCC3)cc1F,–,-26.2%
COc1cccc(-c2ccc(NC(=O)C3=C(C(=O)O)CCC3)c(F)c2)c1,–,-40.5%
